Test results taken from PubChem BioAssay (NCATS).
Results filed as inconclusive are left out. Calls of active or inactive are those of the source. Calls follow the shape of the dose curve; as a rule, active = well fitted curve in the direction sought with a large enough effect; inconclusive = small, poorly fitted or top-dose-only effect, or another doubt; inactive = no such curve, though single readings can be large; an effect the other way counts as inactive or inconclusive.

Key:
[1] = qHTS of pediatric cancer cell lines to identify multiple opportunities for drug repurposing: Primary screen for DAOY cells (AID 1347090); also: nearly all actives have a fitted effect of over 55% in size; also: potency is read from the fitted curve at half-maximal effect;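 as to activity change, negative = cytotoxic: series mostly up to about 46 µM; plate controls were DMSO for no effect and bortezomib for full effect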
Procedure, shortened: (§1)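 Eight- or eleven-point concentration series, 48 h treatment at 37 degrees C in growth media; readout CellTiter-Glo luminescence. Potency and efficacy were taken from the concentration-response curves.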

[2] = qHTS of pediatric cancer cell lines to identify multiple opportunities for drug repurposing: Primary screen for SJ-GBM2 cells (AID 1347091); also: potency is read from the fitted curve at half-maximal effect;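 as to activity change, negative = cytotoxic: plate controls were DMSO neutral control for no effect and bortezomib for full effect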
Procedure, shortened: as §1

[3] = qHTS of pediatric cancer cell lines to identify multiple opportunities for drug repurposing: Primary screen for A673 cells (AID 1347092); also: nearly all actives have a fitted effect of over 45% in size; also: potency is read from the fitted curve at half-maximal effect; as to activity change, negative = cytotoxic: % is scaled to controls: 0 for no effect and ±100 for the full control effect
Procedure, shortened: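 A673 cells (500-1,000 cells/well) were treated 48 hours at 37 degrees C with compounds at 11-point (0.78 nM to 46 µM) or 8-point (0.59 nM to 46 µM) dilutions. Viability read by CellTiter-Glo luminescence; concentration-response curves fitted.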

[4] = qHTS of pediatric cancer cell lines to identify multiple opportunities for drug repurposing: Primary screen for SK-N-MC cells (AID 1347093);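 also: series mostly up to about 46 µM; plate controls were DMSO neutral control for no effect and bortezomib for full effect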
Procedure, shortened: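 Metabolically active cells were quantified by ATP-dependent luminescence (CellTiter-Glo, 15 min at room temperature) following 48 h treatment. Cells had been plated at 500-1,000 per well and settled for 5 h beforehand.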

[5] = qHTS of pediatric cancer cell lines to identify multiple opportunities for drug repurposing: Primary screen for BT-37 cells (AID 1347094); also: potency is read from the fitted curve at half-maximal effect;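 as to activity change, negative = cytotoxic: series mostly up to about 57 µM; plate controls were DMSO for no effect and bortezomib for full effect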
Procedure, shortened: (§2)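 500-1,000 cells/well; 5 h pre-incubation 37 °C/5% CO2; compound pinned; 48 h; CellTiter-Glo, 15 min RT; luminescence. MIPE 11-pt from 0.78 nM, NPC 8-pt from 0.59 nM final. Bortezomib 2.3 µM final as positive control.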

[6] = qHTS of pediatric cancer cell lines to identify multiple opportunities for drug repurposing: Primary screen for NB-EBc1 cells (AID 1347095); also: potency is read from the fitted curve at half-maximal effect;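 as to activity change, negative = cytotoxic: plate controls were DMSO neutral control for no effect and bortezomib for full effect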
Procedure, shortened: as §2

[7] = qHTS of pediatric cancer cell lines to identify multiple opportunities for drug repurposing: Primary screen for U-2 OS cells (AID 1347096); also: nearly all actives have a fitted effect of over 50% in size; also: potency is read from the fitted curve at half-maximal effect;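 as to activity change, negative = cytotoxic: plate controls were DMSO wells for no effect and bortezomib positive control wells for full effect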
Procedure, shortened: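 Cells (500-1,000/well) in growth media were settled 5 h at 37 degrees C, then given compounds for 48 h. Viability was read as CellTiter-Glo luminescence. Primary runs used MIPE at 11 points (0.78 nM-46 µM) and NPC at 8 points (0.59 nM-46 µM); follow-ups used 11 points.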

[8] = qHTS of pediatric cancer cell lines to identify multiple opportunities for drug repurposing: Primary screen for Saos-2 cells (AID 1347097); also: nearly all actives have a fitted effect of over 40% in size; also: potency is read from the fitted curve at half-maximal effect; as to activity change, negative = cytotoxic: % is scaled to controls: 0 for no effect and ±100 for the full control effect
Procedure, shortened: as §2

[9] = qHTS of pediatric cancer cell lines to identify multiple opportunities for drug repurposing: Primary screen for SK-N-SH cells (AID 1347098); also: nearly all actives have a fitted effect of over 65% in size; also: potency is read from the fitted curve at half-maximal effect;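 as to activity change, negative = cytotoxic: DMSO served as neutral control and bortezomib at 2.3 µM as positive control; % is scaled to controls: 0 for no effect and ±100 for the full control effect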
Procedure, shortened: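 Cells (500-1,000/well) rested 5 h, then received compounds for 48 h; metabolically active cells were measured by CellTiter-Glo luminescence. Final concentrations spanned up to 46 µM (MIPE, 11-point) or 0.59 nM-46 µM (NPC, 8-point) in primary screens, 11-point in follow-ups.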

[10] = qHTS of pediatric cancer cell lines to identify multiple opportunities for drug repurposing: Primary screen for NB1643 cells (AID 1347099);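 also: plate controls were DMSO neutral control for no effect and bortezomib positive control for full effect; nearly all actives have a fitted effect of over 50% in size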
Procedure, shortened: as §2

COc1cc(C(=O)N2CCOCC2)cc(OC)c1OC
inactive: Potency [1] | Potency [2] | Potency [3] | Potency [4] | Potency [5] | Potency [6] | Potency [7] | Potency [8] | Potency [9] | Potency [10]

Cc1cccc(C)c1NC(=O)CN(CC(=O)O)CC(=O)O
inactive: Potency [1] | Potency [2] | Potency [3] | Potency [4] | Potency [5] | Potency [6] | Potency [7] | Potency [9] | Potency [10]

NS(=O)(=O)c1cc2c(cc1Cl)NC(CSCc1ccccc1)=NS2(=O)=O
inactive: Potency [1] | Potency [2] | Potency [3] | Potency [4] | Potency [5] | Potency [6] | Potency [7] | Potency [9] | Potency [10]

CC(COc1ccccc1)NC(C)C(O)c1ccc(O)cc1 (stereo not drawn)
inactive: Potency [1] | Potency [2] | Potency [3] | Potency [4] | Potency [5] | Potency [6] | Potency [7] | Potency [8] | Potency [9] | Potency [10]

CC1=C(CC(=O)O)c2cc(F)ccc2/C1=C\c1ccc(S(C)=O)cc1 (stereo not drawn)
inactive: Potency [1] | Potency [2] | Potency [3] | Potency [4] | Potency [5] | Potency [6] | Potency [7] | Potency [8] | Potency [9] | Potency [10]

CC/C=C(\C(=O)N[C@@H]1C(=O)N2C(C(=O)OCOC(=O)C(C)(C)C)=C(COC(N)=O)CS[C@H]12)c1csc(N)n1
inactive: Potency [1] | Potency [2] | Potency [3] | Potency [4] | Potency [5] | Potency [6] | Potency [7] | Potency [8] | Potency [9] | Potency [10]

C[C@@H]1CC[C@@]2(OC1)O[C@H]1C[C@H]3[C@@H]4CC[C@H]5C[C@@H](O)CC[C@]5(C)[C@H]4CC(=O)[C@]3(C)[C@H]1[C@@H]2C
inactive: activity change, negative = cytotoxic [1] 10.7% [at 4.84 µM] | activity change, negative = cytotoxic [2] 26.5% [at 4.84 µM] | activity change, negative = cytotoxic [3] 9.64% [at 4.84 µM] | activity change, negative = cytotoxic [4] 6.15% [at 4.84 µM] | activity change, negative = cytotoxic [5] 3.33% [at 6.03 µM] | activity change, negative = cytotoxic [6] 21.8% [at 4.84 µM] | activity change, negative = cytotoxic [7] 8.89% [at 4.84 µM] | activity change, negative = cytotoxic [8] -14.3% [at 4.84 µM] | activity change, negative = cytotoxic [9] -10.6% [at 6 µM] | activity change, negative = cytotoxic [10] 31.5% [at 4.84 µM]

CCCCCCCCCCCCOS(=O)(=O)O
inactive: Potency [1] | Potency [2] | Potency [3] | Potency [4] | Potency [5] | Potency [6] | Potency [7] | Potency [9] | Potency [10]

Cc1ncc(COP(=O)(O)O)c(C=O)c1O
inactive: Potency [1] | Potency [2] | Potency [3] | Potency [4] | Potency [5] | Potency [6] | Potency [7] | Potency [9] | Potency [10]

CS(=O)(=O)c1ccc([C@@H](O)[C@@H](CF)NC(=O)C(Cl)Cl)cc1
inactive: Potency [1] | Potency [2] | Potency [3] | Potency [4] | Potency [5] | Potency [6] | Potency [7] | Potency [9] | Potency [10]

Nc1cc(=O)[nH]c(N)n1
inactive: Potency [1] | Potency [2] | Potency [3] | Potency [4] | Potency [5] | Potency [6] | Potency [7] | Potency [10]

O=C(O)[C@@H]1CSCN1
inactive: Potency [1] | Potency [2] | Potency [3] | Potency [4] | Potency [6] | Potency [7] | Potency [9] | Potency [10]

C[C@H]1O[C@H](O[C@H]2[C@H](O)[C@@H](O)[C@@H](O[C@H]3[C@H](O)[C@@H](O)[C@H](O)O[C@@H]3CO)O[C@@H]2CO)[C@H](O)[C@@H](O)[C@@H]1N[C@H]1C=C(CO)[C@@H](O)[C@H](O)[C@H]1O
inactive: Potency [1] | Potency [2] | Potency [3] | Potency [4] | Potency [6] | Potency [7] | Potency [8] | Potency [9] | Potency [10]

COc1ccc2[nH]c(S(=O)Cc3ncc(C)c(OC)c3C)nc2n1 (stereo not drawn)
inactive: Potency [1] | Potency [2] | Potency [3] | Potency [4] | Potency [6] | Potency [7] | Potency [9] | Potency [10]

CC(C)c1c(C(=O)Nc2ccccc2)c(-c2ccccc2)c(-c2ccc(F)cc2)n1CC[C@@H](O)C[C@@H](O)CC(=O)O
active: Potency [1] 4.22 µM | Potency [2] 11.9 µM | Potency [3] 21.1 µM | Potency [5] 24.6 µM | Potency [7] 21.1 µM | Potency [8] 841 nM | Potency [9] 12.2 µM

NC(=O)N/N=C/c1ccc([N+](=O)[O-])o1
active: Potency [3] 48.6 µM
inactive: Potency [1] | Potency [2] | Potency [4] | Potency [6] | Potency [7] | Potency [8] | Potency [9] | Potency [10]

O=C(O)[C@H](O)c1ccccc1
inactive: Potency [1] | Potency [2] | Potency [3] | Potency [4] | Potency [6] | Potency [7] | Potency [8] | Potency [9] | Potency [10]

CCOc1nc2cccc(C(=O)O)c2n1Cc1ccc(-c2ccccc2-c2nn[nH]n2)cc1
inactive: Potency [1] | Potency [2] | Potency [3] | Potency [5] | Potency [6] | Potency [7] | Potency [8] | Potency [9] | Potency [10]

C[C@H]1O[C@@H](n2cc(F)c(=O)[nH]c2=O)[C@H](O)[C@@H]1O
inactive: Potency [1] | Potency [2] | Potency [3] | Potency [5] | Potency [7] | Potency [9] | Potency [10]
active: Potency [6] 2.99 µM

COc1ccc(Cl)cc1C(=O)NCCc1ccc(S(=O)(=O)NC(=O)NC2CCCCC2)cc1
inactive: Potency [1] | Potency [2] | Potency [3] | Potency [5] | Potency [6] | Potency [7] | Potency [8] | Potency [9] | Potency [10]

C[C@]12CC[C@@H]3c4ccc(O)cc4CC[C@H]3[C@@H]1CCC2=O
inactive: Potency [1] | Potency [2] | Potency [3] | Potency [4] | Potency [6] | Potency [7] | Potency [9] | Potency [10]

OC[C@H]1O[C@@H](O[C@@H]2[C@@H](CO)O[C@](O)(CO)[C@H]2O)[C@H](O)[C@@H](O)[C@H]1O
inactive: Potency [1] | Potency [2] | Potency [3] | Potency [4] | Potency [6] | Potency [7] | Potency [9] | Potency [10]

COC(=O)[C@H]1[C@H]2C[C@@H]3c4[nH]c5cc(OC)ccc5c4CCN3C[C@H]2C[C@@H](OC(=O)COc2ccc(OC)cc2)[C@@H]1OC
inactive: Potency [1] | Potency [2] | Potency [3] | Potency [5] | Potency [6] | Potency [7] | Potency [8] | Potency [9] | Potency [10]

CC1=C(C/C=C(\C)CCC[C@H](C)CCC[C@H](C)CCCC(C)C)C(=O)c2ccccc2C1=O
inactive: Potency [1] | Potency [2] | Potency [3] | Potency [4] | Potency [6] | Potency [7] | Potency [8] | Potency [9] | Potency [10]
